# Results taken from the supplement of paper PMC10338343.
# ± gives the standard deviation.
# Tested on: MILI (PIWIL2) piRISC loaded with piRNA #1 (26 nt)
# Test: pre-steady-state target cleavage rate (min^-1); guide: piRNA #1 5'p-UGAGGUAGUAGGUUGUAUAGUAUCCA; MIWI and MILI are mouse PIWI proteins and EfPiwi is from a freshwater sponge; tags in brackets are library labels; higher = faster piRNA-guided slicing of the target
# Details: auxiliary factor: 500 nM mouse GTSF1
# Summary of the method: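 In Cleave-'n-Seq, a transcribed, DNA-blocked target RNA library (0.1 nM) was combined with 1 nM active affinity-purified piRISC bearing one synthetic guide, with or without 500 nM GTSF1 partner protein. Reactions ran in HEPES–potassium acetate buffer at 33 °C for 0–8 or 0–960 min. Uncleaved targets were sequenced and normalised to depth and to weakly complementary targets, three trials were pooled, and k3 was capped at 0.0001 min^-1. The pre-steady-state cleavage rate was obtained by fitting a burst-and-steady-state model.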
row,Sequence,pre-steady-state target cleavage rate
1,GGAGACGAUACUAAACAACCAACUACCUCA,0.00769 ± 0.0028
2,GGAGACCUAUGAUAUGUUGGUAUACCUCA,< 0.0001
3,GGAGACCAUUCUAUACAACCUACUACGUCA,0.0404 ± 0.0088
4,GGAGACCUAAGUAUACAACCUACUUCCUCA,0.0285 ± 0.0069
5,GGAGAGGUUACUAUAGAACCUACUACCUCA,0.157 ± 0.018
6,GGAGACCUAUCUAUACAACCUACAUGCUCA,0.068 ± 0.021
7,GGAGUGGAUACUAUACAACCUUCAACCUCA,0.00344 ± 0.0019
8,GGAGACCUAUGAUUACAACCUAAUACCUCA,0.00387 ± 0.0022
9,GGAGACCUAUGUAUACAACCAACUACCUCA,0.0033 ± 0.002
10,GGAGACCUAUCUAUACAACGAACUACCUCA,0.00423 ± 0.0023
11,GGAGACCUAUGAUAUGUUGCUACUUCCACA,< 0.0001
12,GGAGACCUAACUAUACAUCCUACUACCACA,0.251 ± 0.046
13,GGAGACCUAUGUAUACAACCUUCUACCACA,0.00445 ± 0.0026
14,GGAGACCUAUGAUUACAAGCUACUACCACA,0.0854 ± 0.022
15,GGAGACCUAUCAAUACAACCUACUACGUCA,0.0134 ± 0.0044
16,GGAGACCUAUGAUAACAACCUACCUACCUCA,0.00593 ± 0.003
17,GGAGACCUAUCUUAACAACCUACUACCUCA,0.0183 ± 0.0045
18,GGAGACCAUUGAAUACAACCUACUACCUCA,0.0121 ± 0.0038
19,GGAGAGGAUACUAUUCAACCUACUACCUGA,0.0595 ± 0.0098
20,GGAGAGGAUAUUAUACAACCUACUACCUCA,0.157 ± 0.0082
21,GGAGACCUUACUAAACAACCAACUACCUCA,0.00386 ± 0.0036
22,GGAGACCUAUGUAAACAACCUAGUACCUCA,0.00454 ± 0.0024
23,GGAGACCUAUGUAUACAUCCUUCUACCUCA,0.00859 ± 0.0018
24,GGAGACCUAACCUAUACAACCUACUACCUCA,0.107 ± 0.056
